Whole data set: some 39,000 sequences, median “fluorescence intensity (a.u.)” near 4,300, cut for the highest 2% near 39,000. The sample holds the highest values, similar sequences and a random draw of the others, so the mix is not that of the screen.
What follows are sequences tested against T1, OsSMF1 (Oryza sativa, UniProt Q6ZLB0 1-436) (assay: protein-binding microarray (RPBM); PBS, 2% BSA, 51.3 ng/ul salmon testes DNA, 50 uM zinc acetate, 200 nM TF, 25 C, 1 h; high values mean tight binding). Conditions: protein: recombinant; tags: N-terminal polyhistidine and DsRed monomer fusion (pET32a); chain copies: 2; label: CyDye5-dUTP incorporated in the synthesized complementary strand; 3' TTTTT single-stranded linker to array surface; dsDNA, one strand shown.
T1 sequence: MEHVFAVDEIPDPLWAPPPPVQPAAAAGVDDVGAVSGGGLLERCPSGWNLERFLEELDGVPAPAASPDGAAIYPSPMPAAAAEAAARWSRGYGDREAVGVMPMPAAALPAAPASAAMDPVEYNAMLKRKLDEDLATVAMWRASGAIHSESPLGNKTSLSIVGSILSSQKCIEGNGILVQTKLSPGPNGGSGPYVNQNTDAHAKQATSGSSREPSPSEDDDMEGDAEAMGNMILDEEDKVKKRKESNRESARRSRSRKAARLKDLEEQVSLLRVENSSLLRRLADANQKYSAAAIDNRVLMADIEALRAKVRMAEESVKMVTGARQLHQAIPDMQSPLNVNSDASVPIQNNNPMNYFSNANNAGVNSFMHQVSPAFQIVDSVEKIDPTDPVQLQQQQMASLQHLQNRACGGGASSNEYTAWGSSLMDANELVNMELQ
Summary of the method: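 The binding signal for each feature is its fluorescence intensity in arbitrary units. An Axon 4000B scanner was used to read a custom Agilent array that had been made double-stranded with Cy5-dUTP primer extension, blocked with 2% BSA, incubated at 25 °C for 1 h with 200 nM protein in PBS, 2% BSA, salmon testes DNA and 50 µM zinc acetate, and washed. The protein was an N-terminal polyhistidine–DsRed transcription factor fusion from E. coli BL21-CodonPlus, purified on Ni–NTA.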

Point of comparison: “GCGGCGCGACAGCGACAAAGCGCACGCGCGCGGCGAGCTGCGGAGTCACCTAGTGCAG”, binding signal 30800 fluorescence intensity (a.u.). Against it:
- TGAAAATTTGTACACGTAAGTAATAGATGGTACCAATAGACGGAGTCACCTAGTGCAG — lower, 5890 fluorescence intensity (a.u.)
- TGTCACGAAAATCTTAATATTCATTTGGAGAAAAGAACGGCGGAGTCACCTAGTGCAG — higher, 49000 fluorescence intensity (a.u.)
- GAGAATTCTCCACGAAAAGAGGAGAACGAACCACATCAAACGGAGTCACCTAGTGCAG — lower, 3380 fluorescence intensity (a.u.)
- CGAACGAGAATTCATGGAATCCAAGAAAAGAGACACGTGTCGGAGTCACCTAGTGCAG — lower, 5610 fluorescence intensity (a.u.)
- AAGAGAAAATTCAAGAAATATCATTACCAAAGTCCAAGAACGGAGTCACCTAGTGCAG — higher, 52800 fluorescence intensity (a.u.)
- AGAAGACGATCTCCTGAGACAAATTGCCAAAATTAAAGAACGGAGTCACCTAGTGCAG — lower, 4830 fluorescence intensity (a.u.)
- GCACATCTTCCTTAATTGCCAAAAGAGTAAATTTCACGAACGGAGTCACCTAGTGCAG — higher, 43300 fluorescence intensity (a.u.)
- TTTCAAAATATTCAGTTTGAGAATATGTAAATCTTATGGGCGGAGTCACCTAGTGCAG — lower, 20100 fluorescence intensity (a.u.)
- GAGTTTAATTAATTAATTTCTTAAAATTGATGTCATCACACGGAGTCACCTAGTGCAG — lower, 3140 fluorescence intensity (a.u.)
- CGTGTCATTGTCCAAAATGTCAAAGAAATATGGAACCGGACGGAGTCACCTAGTGCAG — lower, 15200 fluorescence intensity (a.u.)
- GATACGCGGCGGCTGAGTCAGCGTGGGACCCACGTGGGCCCGGAGTCACCTAGTGCAG — lower, 13000 fluorescence intensity (a.u.)
- GCCATCCTCACGCACACGCCACGTGCTCGACGAAATGCCGCGGAGTCACCTAGTGCAG — lower, 4190 fluorescence intensity (a.u.)
- AGCTCAGCTCTCTCTGCTCTGCTCTTTGCTCGATAACGACCGGAGTCACCTAGTGCAG — higher, 33600 fluorescence intensity (a.u.)
- AAGGTTTGGAACATTCTGTTACCTATGAATACTGCACAGGCGGAGTCACCTAGTGCAG — lower, 11700 fluorescence intensity (a.u.)
- AAGAGCGTTTAAACAAGCTGTGGAGTCAGCAGATAGATTACGGAGTCACCTAGTGCAG — lower, 3940 fluorescence intensity (a.u.)
- CGTCGGCGGCGGCGGAGGGGAGGACGACGTGGTCGACCTCCGGAGTCACCTAGTGCAG — lower, 3590 fluorescence intensity (a.u.)
- CGACGAGAAGGACACCTCCTCGGAAAAGGGAGGGCGTCGGCGGAGTCACCTAGTGCAG — higher, 44600 fluorescence intensity (a.u.)
- GGAGGAGTGGTCGCCGGGGATCATCGCGCGGCGTCACCGGCGGAGTCACCTAGTGCAG — lower, 3570 fluorescence intensity (a.u.)
- GGAGGCGGCGGCGACGAGGAGGGGCGTGGGCGGCGGCGGCCGGAGTCACCTAGTGCAG — lower, 3660 fluorescence intensity (a.u.)
- AAAGGAAAGGCGCGTCACGGCGTCAGACGAGACGACGACGCGGAGTCACCTAGTGCAG — lower, 3340 fluorescence intensity (a.u.)
- CCGGGAAGGGAGAGGGAGAGAGGAGTCGGGGCGAGAAGTGCGGAGTCACCTAGTGCAG — lower, 3500 fluorescence intensity (a.u.)
- ATCTAGCGACGAGAAGAGAGGAAGGGAGGGAGGCGTCACGCGGAGTCACCTAGTGCAG — lower, 3830 fluorescence intensity (a.u.)
- CCGACGAGGACGAGGCGGCGTGGTCGAAGCCGGCGGTCGGCGGAGTCACCTAGTGCAG — higher, 42500 fluorescence intensity (a.u.)
- GGGCGGCGACGACGGTCACGGCGGACAAGGGCGGCGGCAACGGAGTCACCTAGTGCAG — lower, 3160 fluorescence intensity (a.u.)
- GGCTCGCAGAAAGGCGGACGACAAGGGCTCAGCAGGGTCACGGAGTCACCTAGTGCAG — higher, 39500 fluorescence intensity (a.u.)
- CATCGCCGCGCGTGCACCAGAGGACCAGACCGACCGGCGTCGGAGTCACCTAGTGCAG — higher, 50200 fluorescence intensity (a.u.)
- GCATCGCCATCGCCGCGTGGTGGCGCACCATTCGCGTCACCGGAGTCACCTAGTGCAG — lower, 5300 fluorescence intensity (a.u.)
- GTATCCATTCCTGCAAATCCAAGTTGGCAATTCCGAGGGCCGGAGTCACCTAGTGCAG — lower, 3340 fluorescence intensity (a.u.)
- TAACTTTGGAACAGGCTGATAAGGGTGGATCCTGCGGTTGCGGAGTCACCTAGTGCAG — lower, 3440 fluorescence intensity (a.u.)
- CTGTTTCAGCACCACTGAGTTCGCAGCAAATGACACAAGGCGGAGTCACCTAGTGCAG — lower, 3340 fluorescence intensity (a.u.)
- CTTCAGGGTCTAGTCTTTTCAAACCATCGGAGTTATCGTCCGGAGTCACCTAGTGCAG — lower, 3530 fluorescence intensity (a.u.)
- CCGTCACGGATGACACTTATCTGTGACGGGCTATAGTTGACGGAGTCACCTAGTGCAG — lower, 4260 fluorescence intensity (a.u.)
- GTCGCGCGCTTGGTGGCTTGCAAGAACCAGCTCCACCGCGCGGAGTCACCTAGTGCAG — lower, 3300 fluorescence intensity (a.u.)
- GATTCGTTGAATACCGTCATTATTGGTGGGTTATCATCATCGGAGTCACCTAGTGCAG — lower, 3490 fluorescence intensity (a.u.)
- GTGGAGTGCGGTGGACGGAGCGGCGGGGCGGGGCGGTCAGCGGAGTCACCTAGTGCAG — lower, 6720 fluorescence intensity (a.u.)
- AAAGTTTTGCATGCCGCTGTCGAAGTCGGCTTCCGCGTAGCGGAGTCACCTAGTGCAG — higher, 32300 fluorescence intensity (a.u.)
- TTAGTGAACGGTGCAACGCGTCAAGGACGAGTCAACGCGCCGGAGTCACCTAGTGCAG — lower, 4850 fluorescence intensity (a.u.)
- AGAGAGAGAGAGAGAGAGAGAGAGCTCAGGATCGACGAGACGGAGTCACCTAGTGCAG — lower, 16900 fluorescence intensity (a.u.)
- ACCAACAAGGTCGTCGCCGACGACGCCGACGCCGACGCCGCGGAGTCACCTAGTGCAG — lower, 27600 fluorescence intensity (a.u.)
- GCCAACGAGGTCGCGTTCGACAAGGTGAAGGACGCCGGCGCGGAGTCACCTAGTGCAG — higher, 39600 fluorescence intensity (a.u.)
- TGCAGCAGGAGATCGATCGATCGATCGATCCAACCGAATGCGGAGTCACCTAGTGCAG — lower, 3260 fluorescence intensity (a.u.)

Reference: PMC7819943, “Rice protein-binding microarrays: a tool to detect cis-acting elements near promoter regions in rice”
